# Only some compounds are listed: those with a hit (about 3.4% of all), similar ones and a draw of the others.
# Mcl-1 Bim block = disrupts Bim peptide binding to human Mcl-1; Bead-based flow cytometry, Bim peptide-Mcl-1 binding; actives 0.1% (n = 190,000); inhibition, % at 10 µM; in the data active = inhibition above about 40%;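 also: 0% = no compound tracer wells and 100% = peptide blocker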
# Mcl1 Bid PPI = Mcl-1/Bid interaction inhibition. inhibition, % at 21.7 µM. AID 1021. TR-FRET Mcl-1/Bid-Dy647 peptide binding, 1536-well. actives 0.97% (n = 220,000). Q07820;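 active = compounds that cut the binding signal by more than half at the single screening dose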;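 also: His-tagged Mcl-1 with europium anti-His antibody binding Bid BH3 peptide; 0% = Mcl-1 plus peptide wells and 100% = peptide-only wells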
# Mcl1-Noxa inh = Mcl-1/Noxa interaction inhibition. Q07820. TR-FRET Mcl-1/Noxa peptide binding, 2 h. inhibition, % at 21.7 µM. actives 1.5% (n = 220,000). AID 1022;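 active = compounds that cut the protein-peptide binding signal by more than 50% relative to plate controls in a single-dose test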;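 also: His-tagged Mcl-1 with rhodamine Noxa BH3 peptide and terbium anti-His antibody; 0% = Mcl-1 plus Noxa peptide wells and 100% = peptide-only wells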
# 14-3-3 Bad inh = disrupts binding of bovine 14-3-3 zeta to phospho-Bad peptide. TR-FRET 14-3-3zeta/Dy647-pBad peptide displacement, 1 h. actives 0.71% (n = 220,000). inhibition, % at 21.7 µM. P63103;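 active = inhibition above about 70%, limit read from the data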;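 also: 0% = full 14-3-3 plus peptide FRET controls and 100% = background without 14-3-3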
# NCF1 inh = blocks human p47phox regulatory protein of NADPH oxidases; p47phox/p22phox peptide binding, fluorescence polarization, 2 h; inhibition, % at 24.7 µM; P14598; actives 0.53% (n = 220,000);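 active = inhibition above about 30%, limit read from the data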;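 also: 0% = p47phox with labelled peptide and 100% = labelled peptide alone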
# Target sequence (P14598 whole entry, looked up): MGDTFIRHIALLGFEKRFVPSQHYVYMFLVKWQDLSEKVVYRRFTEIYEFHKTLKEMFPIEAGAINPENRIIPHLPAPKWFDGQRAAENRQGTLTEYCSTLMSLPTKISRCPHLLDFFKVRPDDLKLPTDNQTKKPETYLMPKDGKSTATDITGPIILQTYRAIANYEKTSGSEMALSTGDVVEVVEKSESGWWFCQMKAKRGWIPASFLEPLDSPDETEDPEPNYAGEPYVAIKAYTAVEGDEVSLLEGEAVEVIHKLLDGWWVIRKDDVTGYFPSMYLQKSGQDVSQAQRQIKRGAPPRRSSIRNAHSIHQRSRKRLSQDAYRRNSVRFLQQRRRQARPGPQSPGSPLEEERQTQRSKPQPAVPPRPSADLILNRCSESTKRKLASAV
# Calpain2 inh = calpain II (pig) inhibition. purified calpain II, fluorogenic peptide substrate, 30 min. AID 1236. inhibition, % at 16 µM. actives 0.37% (n = 220,000);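 active = inhibition above about 50%, limit read from the data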
# Starred values were filed as active, the others as inactive; · = no result shown; [ ] = another dose, or the depositor's remark.
SMILES,Mcl-1 Bim block,Mcl1 Bid PPI,Mcl1-Noxa inh,14-3-3 Bad inh,NCF1 inh,Calpain2 inh
CN1C(=O)NC(=O)/C(=C/c2ccc([N+](=O)[O-])s2)C1=O,·,-51,53*,6,-14,16
CCN(CC)C(=O)c1ccc(NC(=O)Nc2ccccc2F)cc1,0,-13,8,-3,-8,5
O=C1NC(=O)N(c2ccccc2)C(=O)/C1=C\C=C\c1ccccc1,·,-1,70*,-4,-11,-21
N/C(=N\N=C/c1ccc(-c2ccc(O)c(C(=O)O)c2)o1)N[N+](=O)[O-],-1,24,87*,95*[fluorescence artefact?],-69,-6
COc1ccc(OC)c(N2C(=O)NC(=O)/C(=C\c3ccc([N+](=O)[O-])s3)C2=O)c1,0,-34,49,6,-62,19
CCN(CC)P(=O)(NC(=O)C(Cl)(Cl)Cl)N(CC)CC.[Cl-].[Cl-].[Cl-].[Nd+3],0,25,16,23,33*,-37
Cc1cccc(OCC(=O)N2CCN(Cc3ccncc3)CC2)c1,-4,60*,-48,48,-4,9
O=c1c2ccccc2nc(/C=C/c2ccc(O)cc2)n1-c1ccccc1O,·,6,9,-19,-29,-13
CC(=O)Nc1ccccc1C(=O)C(=O)Nc1cccc(C(=O)N2CCC3(CC2)OCCO3)c1,-20,-5,16,-5,-4,4
O=C1NC(=O)N(c2ccccc2)C(=O)/C1=C\c1ccc([N+](=O)[O-])o1,·,10,63*,57,-92,3
Cc1cccc(NC(=O)C(C)N2CC=C(c3ccccc3)CC2)c1 (stereo not drawn),1,-24,7,1,2,33
O=C(Nc1ccc(C(F)(F)F)cc1)c1cccn(Cc2ccc3c(c2)OC(F)(F)O3)c1=O,1,-2,-1,-7,-19,18
CN1C(=O)CN=C(c2ccc(Cl)cc2)c2cc(Cl)ccc21,-4,97*,16,3,3,12
C[n+]1ccc(-c2ccncc2)cc1,0,0,14,15,7,21
Cc1nnc2n1-c1ccc(Cl)cc1C(c1ccccc1)=NC2,-2,2,-2,-1,-6,18
Brc1ccccc1,·,83*,-15,0,-7,-6
CCOC(=O)c1c(/N=C/C2C(=O)NC(=S)NC2=O)sc2c1CCC2,0,35,-21,78*,-87,-164
CC(=NCc1ccc2c(c1)OCO2)c1c(O)n(-c2ccc(C)cc2)c(=O)[nH]c1=O,·,-5,13,5,-4,2
C=Cn1ccnc1P(=S)(c1ccc(Cl)cc1)c1nccn1C=C,-1,-31,13,-10,5,5
CCC(CC)N1CCN(C(=O)Cc2ccccc2)CC1,-11,39,28,71*,4,12

# Assay outcomes as filed in PubChem.
